# “And” between values parts separate entries of the source, which are not always exact repeats. Equal entries are not always repeated. Records with an inconclusive call do not appear. A call without a number means that no potency is given here. A structure can be active in one record and inactive in another. The source made the active and inactive calls. Unless noted, calls come from the whole dose curve; as a rule, active = well fitted curve in the direction sought with a large enough effect in the repeat runs; inconclusive = weak or mixed curves; inactive = no such curve, though single readings can be large; an effect the other way counts as inactive or inconclusive.
# What was measured:
# [1] = molecular target: Retinoic acid receptor RXR-alpha (Homo sapiens) (UniProt P19793); assay: qHTS assay to identify small molecule agonists of the RXR signaling pathway (AID 1159527; calls by dose curve; note: nearly all actives have a fitted effect of over 35% in size; note: potency is the fitted concentration of half-maximal effect)
# Sequence of Retinoic acid receptor RXR-alpha (Homo sapiens) (P19793 whole entry, looked up): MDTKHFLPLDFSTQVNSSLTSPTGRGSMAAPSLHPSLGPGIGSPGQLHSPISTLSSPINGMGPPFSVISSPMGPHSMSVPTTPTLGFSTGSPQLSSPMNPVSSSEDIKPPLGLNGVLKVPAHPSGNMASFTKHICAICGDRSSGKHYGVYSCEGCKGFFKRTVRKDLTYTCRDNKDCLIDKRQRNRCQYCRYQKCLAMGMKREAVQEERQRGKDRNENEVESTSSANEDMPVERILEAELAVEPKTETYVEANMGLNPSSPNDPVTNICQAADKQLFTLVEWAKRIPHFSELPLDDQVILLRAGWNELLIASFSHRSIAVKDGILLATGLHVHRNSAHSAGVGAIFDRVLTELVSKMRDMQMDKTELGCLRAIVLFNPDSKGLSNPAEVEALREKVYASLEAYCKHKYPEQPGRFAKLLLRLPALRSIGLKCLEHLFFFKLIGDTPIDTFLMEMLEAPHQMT
# How it was run: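 Compounds in DMSO were added to RXR-alpha-UAS-bla HEK 293T cells kept in 2% charcoal-stripped serum, and incubated 16 hr at 37 C with 5% CO2. Reporter signal came from a 2 hr B/G FRET substrate step.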
# [2] = qHTS assay to identify small molecule antagonists of the retinoid acid receptor (RAR) signaling pathway - cell viability counter screen (AID 1159551); note: nearly all actives have a fitted effect of over 35% in size
# How it was run: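 Seed C3RL4 cells; next day add compound, then retinol to 1 uM final; incubate 6 h at 37 C; add CellTiter-Glo; read luminescence after 30 min at RT.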
# [3] = qHTS assay to identify small molecule antagonists of the retinoic acid receptor (RAR) signaling pathway (AID 1159552; note: nearly all actives have a fitted effect of over 50% in size; note: potency is the fitted concentration of half-maximal effect)
# How it was run: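 Antagonism of retinol-induced RARE reporter activity was measured in C3RL4 cells. Exposure to compounds and 1 uM final retinol lasted 6 hr at 37 C, with luminescence as endpoint.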
# [4] = qHTS assay to identify small molecule agonists of the retinoic acid receptor (RAR) signaling pathway (AID 1159553); note: potency is the fitted concentration of half-maximal effect
# How it was run: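 Activation of retinol signaling was monitored via a RARE luciferase reporter in C3RL4 cells. After 6 hr compound treatment at 37 C, detection reagent was added for 30 min at room temperature before luminescence reading.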
# [5] = qHTS assay to identify small molecule antagonists of the estrogen related receptor (ERR) signaling pathway from Tox21 library - cell viability counter screen (AID 1224834); note: nearly all actives have a fitted effect of over 30% in size; note: potency is the fitted concentration of half-maximal effect
# How it was run: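 CellTiter-Fluor fluorescence measured; ERR cells; 17.5 h compound incubation at 37 C; 30 min reagent step.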
# [6] = molecular target: Luciferin 4-monooxygenase (Photinus pyralis) (UniProt P08659); assay: qHTS assay to identify small molecule inhibitors of firefly luciferase (AID 1224835); note: nearly all actives have a fitted effect of over 25% in size; note: potency is the fitted concentration of half-maximal effect
# Sequence of Luciferin 4-monooxygenase (Photinus pyralis) (P08659 whole entry, looked up): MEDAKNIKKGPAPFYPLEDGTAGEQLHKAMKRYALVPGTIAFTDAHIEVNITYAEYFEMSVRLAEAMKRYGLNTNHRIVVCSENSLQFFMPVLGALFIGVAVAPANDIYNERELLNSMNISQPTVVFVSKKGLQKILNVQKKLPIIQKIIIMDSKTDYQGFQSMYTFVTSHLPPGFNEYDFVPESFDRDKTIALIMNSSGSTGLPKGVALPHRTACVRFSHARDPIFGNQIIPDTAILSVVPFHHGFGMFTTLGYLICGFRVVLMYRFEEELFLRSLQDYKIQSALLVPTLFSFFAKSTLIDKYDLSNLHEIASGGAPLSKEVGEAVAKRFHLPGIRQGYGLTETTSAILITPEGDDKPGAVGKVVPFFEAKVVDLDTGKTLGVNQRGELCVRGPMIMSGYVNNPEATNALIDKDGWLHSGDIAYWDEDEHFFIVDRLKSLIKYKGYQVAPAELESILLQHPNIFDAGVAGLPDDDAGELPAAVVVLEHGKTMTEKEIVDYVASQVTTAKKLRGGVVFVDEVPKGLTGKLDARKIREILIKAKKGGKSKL
# How it was run: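 Inhibition of purified Photinus luciferase is measured by luminescence. Substrate levels (D-luciferin, ATP) sit at their KM values. Each compound is tested in a concentration series.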
# [7] = qHTS assay to identify small molecule agonists of the constitutive androstane receptor (CAR) signaling pathway - cell viability counter screen (AID 1224836); note: series mostly up to about 92 µM; nearly all actives have a fitted effect of over 45% in size
# How it was run: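 Double-stable HepG2 hepatoma cells (hCAR plus CYP2B6-2.2kb) are treated for 23 h at 37 C with test compounds in 15-point concentration series. PK11195 at 0.75 uM final is co-added. Cell viability is quantified by CellTiter-Fluor.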
# [8] = qHTS assay to identify small molecule antagonists of the constitutive androstane receptor (CAR) signaling pathway - cell viability counter screen (AID 1224837); note: series mostly up to about 92 µM; nearly all actives have a fitted effect of over 45% in size
# How it was run: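 Using CellTiter-Fluor, viability is scored in HepG2 cells stably carrying hCAR and a 2.2kb CYP2B6 reporter after 23 hr compound exposure across 15 concentrations, with CITCO present at 50 nM.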
# [9] = molecular target: Nuclear receptor subfamily 1 group I member 3 (Homo sapiens) (UniProt Q14994); assay: qHTS assay to identify small molecule antagonists of the constitutive androstane receptor (CAR) signaling pathway (AID 1224838);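 note: HepG2 cells stably expressing hCAR with CYP2B6 luciferase reporter stimulated by CITCO; nearly all actives have a fitted effect of over 40% in size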
# Sequence of Nuclear receptor subfamily 1 group I member 3 (Homo sapiens) (Q14994 whole entry, looked up): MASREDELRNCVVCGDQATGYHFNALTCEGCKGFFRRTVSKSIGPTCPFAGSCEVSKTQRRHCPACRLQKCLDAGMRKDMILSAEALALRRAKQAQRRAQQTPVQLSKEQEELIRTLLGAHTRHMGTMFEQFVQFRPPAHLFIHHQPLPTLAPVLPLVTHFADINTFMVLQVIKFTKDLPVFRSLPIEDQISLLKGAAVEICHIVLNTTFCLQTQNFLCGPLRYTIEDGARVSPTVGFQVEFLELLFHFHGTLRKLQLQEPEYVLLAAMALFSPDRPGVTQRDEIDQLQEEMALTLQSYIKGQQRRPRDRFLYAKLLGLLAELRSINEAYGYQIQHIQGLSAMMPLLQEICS
# How it was run: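 Reporter luminescence was quantified after 24 h exposure of hCAR/CYP2B6-2.2kb double-stable HepG2 cells to compounds at 15 concentrations in the presence of 50 nM CITCO final.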
# [10] = molecular target: Nuclear receptor subfamily 1 group I member 3 (Homo sapiens) (UniProt Q14994); assay: qHTS assay to identify small molecule agonists of the constitutive androstane receptor (CAR) signaling pathway (AID 1224839); note: nearly all actives have a fitted effect of over 15% in size; note: potency is the fitted concentration of half-maximal effect
# How it was run: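 Readout: firefly luciferase luminescence via ONE-Glo. System: HepG2 double-stable for hCAR and CYP2B6-2.2kb. Conditions: 15-point compound titration, PK11195 at 0.75 uM final, 24 h incubation.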
# [11] = qHTS assay to identify small molecule antagonists of the estrogen related receptor signaling pathway with the pleiotropic PPARgamma coactivator (PGC) from Tox21 10K library - cell viability counter screen (AID 1224840; active = well fitted cell-killing curve with a large enough effect in the repeat runs, not every such curve was filed as active; note: nearly all actives have a fitted effect of over 40% in size; note: potency is the fitted concentration of half-maximal effect)
# How it was run: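 Here the PGC/ERR cells serve as a cytotoxicity control: they are exposed to compounds for 17.5 hours at 37 C, and live-cell signal is quantified using CellTiter-Fluor fluorescence.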
# [12] = qHTS assay to identify small molecule agonists of the RXR signaling pathway - cell viability counter screen (AID 1159529);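 note: HEK 293T cells carrying an RXR-alpha UAS beta-lactamase reporter; series mostly up to about 77 µM; nearly all actives have a fitted effect of over 50% in size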
# How it was run: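 Counter screen: CellTiter-Glo luminescence. Cells: RXR-alpha-UAS-bla HEK 293T. Medium: 2% charcoal-stripped FBS. Treatment: 16 h, 37 C. Reagent incubation: 30 min, RT.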
# [13] = qHTS assay to identify small molecule antagonists of the estrogen related receptor signaling pathway with the pleiotropic PPARgamma coactivator (PGC) from Tox21 10K library (AID 1224841; call rule not given here; note: series mostly up to about 92 µM; actives are mostly falling curves and most rising ones were filed inactive; nearly all actives have a fitted effect of over 50% in size)
# How it was run: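 Each well held 2,000 PGC/ERR cells, pre-incubated six hours (37 C, 5% CO2). Test substances in DMSO were added by pin tool and left for 18 h at 37 C before luciferase detection by One-Glo.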
# [14] = qHTS assay to identify small molecule agonists of the estrogen related receptor signaling pathway with the pleiotropic PPARgamma coactivator (PGC) from Tox21 10K library (AID 1224842); note: nearly all actives have a fitted effect of over 15% in size
# How it was run: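 Luminescence from One-Glo (30 min, room temperature) measured after PGC/ERR cells had 18 h at 37 C with pinned compound (23 nL in DMSO). Cells had been seeded at 2,000 per well and pre-incubated 6 h.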
# [15] = qHTS assay to identify small molecule antagonists of the estrogen related receptor (ERR) signaling pathway - cell viability counter screen (AID 1224818);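 note: series mostly up to about 46 µM; viability measured after 17.5 h of compound exposure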
# How it was run: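 In the same ERR cell assay, compound-treated wells (17.5 h, 37 C) were multiplexed with a fluorogenic viability reagent, CellTiter-Fluor, read after 30 min to flag cytotoxic substances.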
# [16] = qHTS assay to identify small molecule antagonists of the estrogen related receptor signaling pathway with the pleiotropic PPARgamma coactivator (PGC) cell viability counter screen (AID 1224822; note: series mostly up to about 46 µM)
# How it was run: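 Compounds in DMSO, with positive and negative controls, were applied to PGC/ERR cells (2,000/well) and left 17.5 h at 37 C before CellTiter-Fluor detection.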
Compound,Potency [1],outcome [2],Potency [3],Potency [4],Potency [5],Potency [6],Potency [7],Potency [8],Potency [9],Potency [10],Potency [11],outcome [12],Potency [13],Potency [14],outcome [15],outcome [16]
CC[N+](=O)[O-],inactive,inactive,inactive,inactive,inactive,inactive,inactive,inactive,inactive,inactive,inactive,–,–,–,–,–
O=C/C=C/c1ccccc1,inactive,–,inactive,inactive and 34.4 µM (active),inactive,inactive and 44.8 µM (active),inactive,–,inactive,inactive,inactive,inactive,–,–,–,–
Cc1cccc(N)c1C,11.4 µM (active) and inactive,inactive,inactive,inactive,inactive,inactive,inactive,–,inactive,inactive and 61.1 µM (active),inactive,–,–,–,–,–
CCOC(=O)CC(SP(=O)(OC)OC)C(=O)OCC (stereo unspecified),inactive,–,inactive,inactive,inactive,inactive,inactive,inactive,inactive,inactive,inactive,inactive,–,–,–,–
CC12CC1(C)C(=O)N(c1cc(Cl)cc(Cl)c1)C2=O (stereo unspecified),inactive,–,–,–,inactive,inactive,inactive,inactive,inactive,inactive,inactive,inactive,–,–,–,–
OCC(O)CCl (stereo unspecified),inactive,inactive,inactive,inactive,inactive,inactive,inactive,inactive,inactive,inactive,inactive,–,–,–,–,–
CN(C)CCC#N,inactive,–,inactive,inactive,inactive,inactive,inactive,–,–,–,inactive,inactive,–,–,–,–
C=CCN=C=S,inactive,inactive,inactive,inactive,inactive,inactive,inactive,inactive,inactive,inactive,inactive,–,inactive,inactive,–,–
COP(=S)(OC)SCN1C(=O)c2ccccc2C1=O,inactive,–,–,–,inactive,71.5 µM (active) and 63.3 µM (active) and inactive,inactive,inactive,–,–,inactive,inactive,–,–,–,–
CCOc1ccc(N)cc1,11 µM (active) and inactive,–,inactive,inactive,inactive,inactive and 79.6 µM (active),inactive,inactive,inactive,inactive,inactive,inactive,inactive,inactive,–,–
Nc1ncc([N+](=O)[O-])s1,inactive,–,inactive,inactive,49 µM (active) and inactive,inactive,inactive,inactive,–,–,inactive,inactive,inactive,inactive,–,–
C=CC(=O)OCCCCCC(C)C,inactive,inactive,inactive,inactive,inactive,inactive,inactive,inactive,–,–,inactive,–,–,–,–,–
ClC(Cl)c1ccccc1,inactive,–,inactive,inactive,inactive,inactive,inactive,inactive,inactive,inactive,inactive,inactive,inactive,inactive,–,–
Nc1ccc(N)cc1,inactive,–,inactive,34.4 µM (active) and 23.7 µM (active),30.8 µM (active) and 30.6 µM (active) and inactive,40.1 µM (active) and 35.6 µM (active),–,–,inactive,21.8 µM (active) and 21.7 µM (active) and inactive,inactive,inactive,–,–,–,–
N#CN=C(N)N,inactive,inactive,inactive,inactive,inactive,inactive,inactive,inactive,inactive,inactive,inactive,–,–,–,–,–
COC(C)(C)CCCC(C)C/C=C/C(C)=C/C(=O)OC(C)C (stereo unspecified),inactive,–,inactive,inactive,inactive,inactive,inactive,–,inactive,inactive,inactive,inactive,inactive,inactive,–,–
CCOP(=S)(OCC)Oc1cc(C)nc(C(C)C)n1,inactive,–,–,–,inactive,inactive,inactive,inactive,inactive,inactive,inactive,inactive,–,–,–,–
CNC(=O)O/N=C/C(C)(C)SC,inactive,–,inactive,inactive,inactive,inactive,inactive,inactive,inactive,inactive,inactive,inactive,inactive,inactive,–,–
Cc1cccc(C)c1NC(=O)CN1CCCC1=O,inactive,–,inactive,inactive,inactive,inactive,inactive,–,–,–,inactive,–,–,–,inactive,inactive
CC(=O)C1CCOC1=O (stereo unspecified),inactive,–,inactive,inactive,inactive,inactive,inactive,inactive,–,–,inactive,–,–,–,–,–
Cc1ccc(N)cc1,inactive and 19.5 µM (active),–,inactive,61.5 µM (active) and inactive,inactive,inactive,inactive,inactive,inactive,2.45 µM (active),inactive,–,inactive,inactive,–,–
Oc1ccc(Cl)cc1,inactive,inactive,inactive,inactive,inactive,–,inactive,–,inactive,inactive,inactive,–,–,–,–,–
COc1cc(-c2ccc(N)c(OC)c2)ccc1N,inactive,–,inactive and 58.3 µM (active),inactive,52 µM (active),31.8 µM (active) and inactive,inactive,inactive,inactive,54.7 µM (active) and 58.3 µM (active),inactive and 29.2 µM (active),–,inactive,inactive,–,–
CCCOC(=O)c1ccccc1C(=O)OCCC,inactive,–,–,–,inactive,inactive,inactive,inactive,–,–,inactive,–,–,–,–,–

# Source: PubChem BioAssay (Tox21)
